Reference: PubChem BioAssay (Tox21)
Inconclusive results are not listed. Active and inactive are the calls of the source. The call rests on the fitted dose curve; in most records, active means well fitted curve in the direction sought with a large enough effect in the repeat runs; inconclusive means weak or mixed curves; inactive means no such curve, though single readings can be large; an effect the other way counts as inactive or inconclusive.

Columns and labels:
[1] = qHTS RealTime-Glo MT Cell Viability Assay in HEK293 cells - 16 hour (AID 1224872); further: top concentration of the series differs between compounds; nearly all actives have a fitted effect of over 50% in size
How it was run: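 Reads taken at 0, 8, 16, 24, 32 and 40 h from the same wells. HEK293 cells (600/well) carried RealTime-Glo reagents from seeding, with compound added after a 5 h settle at 37 C.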

[2] = qHTS RealTime-Glo MT Cell Viability Assay in HepG2 cells - 8 hour (AID 1224873); further: nearly all actives have a fitted effect of over 55% in size
How it was run: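 Real-time viability: cells seeded at 600 per well together with NanoLuc and cell-permeant prosubstrate, compounds added after 5 h incubation. Luminescence tracked at 0, 8, 16, 24, 32 and 40 h of exposure.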

[3] = qHTS RealTime-Glo MT Cell Viability Assay in HEK293 cells - 40 hour (AID 1224874); settings: RealTime-Glo luminescence; max response: stronger effect = lower value; further: nearly all actives have a fitted effect of over 50% in size
How it was run: (§1)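 Measured as luminescence from the same continuously cultured HEK293 wells at successive time points (0, 8, 16, 24, 32, 40 h) after compound addition. Reagent present from seeding; dosing at 5 h; incubation 37 C.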

[4] = A CellTox Green Cytotoxicity Assay to monitor cytotoxicity in HEK293 cells - 24 hour (AID 1224875); further: series mostly up to about 77 µM; nearly all actives have a fitted effect of over 45% in size
How it was run: (§2)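 Homogeneous no-lysis format: HEK293 cell suspension mixed with CellTox Green reagent, seeded, incubated 5 h at 37 C/5% CO2, then dosed by pintool with compound in DMSO.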

[5] = A CellTox Green Cytotoxicity Assay to monitor cytotoxicity in HepG2 cells - 16 hour (AID 1224876); further: nearly all actives have a fitted effect of over 45% in size
How it was run: (§3)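 Fluorescent DNA-binding dye, 600 HepG2 cells/well, 5 h preincubation then compound in DMSO; same plates read at 0–40 h, 37 C.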

[6] = qHTS RealTime-Glo MT Cell Viability Assay in HepG2 cells - 32 hour (AID 1224877); further: nearly all actives have a fitted effect of over 55% in size
How it was run: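 HepG2 suspension premixed with RealTime-Glo reagents is plated at 600 cells per well and left 5 h at 37 C/5% CO2. Compounds in DMSO then go in, and bioluminescence reflecting viable cell number is recorded over 40 h.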

[7] = A CellTox Green Cytotoxicity Assay to monitor cytotoxicity in HepG2 cells - 24 hour (AID 1224878); further: nearly all actives have a fitted effect of over 45% in size
How it was run: as §3

[8] = A CellTox Green Cytotoxicity Assay to monitor cytotoxicity in HepG2 cells - 40 hour (AID 1224879); further: nearly all actives have a fitted effect of over 40% in size
How it was run: as §3

[9] = qHTS RealTime-Glo MT Cell Viability Assay in HEK293 cells - 0 hour (AID 1224880); further: top concentration of the series differs between compounds; nearly all actives have a fitted effect of over 45% in size
How it was run: as §1

[10] = A CellTox Green Cytotoxicity Assay to monitor cytotoxicity in HEK293 cells - 32 hour (AID 1224881); further: nearly all actives have a fitted effect of over 40% in size
How it was run: as §2
On the % scale 0 is the no-effect control and ±100 the full control effect.

O=C(CS)Nc1ccccc1
inactive: Potency [1] | Potency [2] | max response [3] -18% | Potency [4] | Potency [5] | Potency [6] | Potency [7] | Potency [8] | Potency [9] | Potency [10]

COc1ccc(C)cc1[N+](=O)[O-]
inactive: Potency [1] | Potency [2] | max response [3] -4.46% | Potency [4] | Potency [5] | Potency [6] | Potency [7] | Potency [8] | Potency [9] | Potency [10]

CCCCc1ncc(/C=C(\Cc2cccs2)C(=O)O)n1Cc1ccc(C(=O)O)cc1
inactive: Potency [1] | Potency [2] | max response [3] 2.83% | Potency [4] | Potency [5] | Potency [6] | Potency [7] | Potency [8] | Potency [9] | Potency [10]

Cc1cc(C(=O)O)ccc1[N+](=O)[O-]
inactive: Potency [1] | Potency [2] | max response [3] 9.13% | Potency [4] | Potency [5] | Potency [6] | Potency [7] | Potency [8] | Potency [9] | Potency [10]

C=C(C)C(=O)OCCOCC
inactive: Potency [1] | Potency [2] | max response [3] 17.3% | Potency [4] | Potency [5] | Potency [6] | Potency [7] | Potency [8] | Potency [9]

CCOCC(O)COc1ccc(NC(=O)CC[S+](C)C)cc1 (stereo not drawn)
inactive: Potency [1] | Potency [2] | max response [3] 1.67% | Potency [4] | Potency [5] | Potency [6] | Potency [7] | Potency [8] | Potency [9] | Potency [10]

Nc1c(CC(=O)O)cccc1C(=O)c1ccc(Br)cc1
inactive: Potency [1] | Potency [2] | max response [3] 13% | Potency [4] | Potency [5] | Potency [6] | Potency [7] | Potency [8] | Potency [9] | Potency [10]

O=C(O)CNCC(=O)O
inactive: activity change, negative = cytotoxicity [1] -7.32% [at 6.97 µM] | viability change, negative = cytotoxic [2] 0.198% [at 6.97 µM] | max response [3] -8.46% | activity change [4] 3.54% [at 6.97 µM, stronger effect = higher value] | cytotoxicity increase [5] -9.02% [at 6.97 µM] | activity change, negative = cytotoxic [6] 0.774% [at 6.97 µM] | cytotoxicity [7] -3.31% [at 6.97 µM] | cytotoxicity increase [8] -10.4% [at 6.97 µM] | activity change, negative = cytotoxicity [9] -1.51% [at 6.97 µM] | cytotoxicity increase [10] 4.03% [at 6.97 µM]

CCCCCCc1ccc(-c2ccc(C#N)cc2)cc1
inactive: Potency [1] | Potency [2] | max response [3] -15.1% | Potency [4] | Potency [5] | Potency [6] | Potency [7] | Potency [8] | Potency [9]

CC/C=C\CCOC(=O)CC
inactive: Potency [1] | Potency [2] | max response [3] 0.388% | Potency [4] | Potency [5] | Potency [6] | Potency [7] | Potency [8] | Potency [9] | Potency [10]

Cc1[nH]c(C)c(Cl)c(=O)c1Cl
inactive: activity change, negative = cytotoxicity [1] -23.6% [at 15.8 µM] | viability change, negative = cytotoxic [2] 0.139% [at 15.8 µM] | max response [3] -19.8% | activity change [4] -5.28% [at 15.8 µM, stronger effect = higher value] | cytotoxicity increase [5] -3.96% [at 15.8 µM] | activity change, negative = cytotoxic [6] 3.22% [at 15.8 µM] | cytotoxicity [7] -5.69% [at 15.8 µM] | cytotoxicity increase [8] -5.76% [at 15.8 µM] | activity change, negative = cytotoxicity [9] 7.46% [at 15.8 µM] | cytotoxicity increase [10] -3.98% [at 15.8 µM]

Cc1ccccc1S(=O)(=O)O
inactive: Potency [1] | Potency [2] | max response [3] 3.84% | Potency [4] | Potency [5] | Potency [6] | Potency [7] | Potency [8] | Potency [9] | Potency [10]

CC(COCCO)OCCO (stereo not drawn)
inactive: Potency [1] | Potency [2] | max response [3] 4.24% | Potency [4] | Potency [5] | Potency [6] | Potency [7] | Potency [8] | Potency [9] | Potency [10]

C=CC1CC2C=CC1C2 (stereo not drawn)
inactive: Potency [1] | Potency [2] | max response [3] 2.72% | Potency [4] | Potency [5] | Potency [6] | Potency [7] | Potency [8] | Potency [9] | Potency [10]

CCCCCCCN
inactive: Potency [1] | Potency [2] | max response [3] -2.68% | Potency [4] | Potency [5] | Potency [6] | Potency [7] | Potency [8] | Potency [9] | Potency [10]

O=CC1CC=CCC1 (stereo not drawn)
inactive: Potency [1] | Potency [2] | max response [3] 10.8% | Potency [4] | Potency [5] | Potency [6] | Potency [7] | Potency [8] | Potency [9] | Potency [10]

Nc1ccc(S(=O)(=O)Nc2ccccc2)cc1
inactive: Potency [1] | Potency [2] | max response [3] 0.381% | Potency [4] | Potency [5] | Potency [6] | Potency [7] | Potency [8] | Potency [9] | Potency [10]

CCOC(=O)C(O)c1ccccc1 (stereo not drawn)
inactive: Potency [1] | Potency [2] | max response [3] 4.49% | Potency [4] | Potency [5] | Potency [6] | Potency [7] | Potency [8] | Potency [9] | Potency [10]
